Screening data (PubChem BioAssay)
The list is not random: actives were taken first. Their share in the collection is about 5%.
USP8 block: blocks human USP8 ubiquitin-rhodamine cleavage. actives 4.2% (n = 47,000). inhibition, % at 20 µM. purified USP8, Ub-rhodamine cleavage fluorescence, 30 min
USP10 inh: blocks human USP10 ubiquitin-rhodamine cleavage; Q14694; actives 1.1% (n = 47,000); AID 1645856; purified USP10, Ub-rhodamine fluorescence, 60 min; inhibition, % at 20 µM
UCHL1 inh: human UCHL1 deubiquitinase inhibition | purified UCHL1, Ub-rhodamine cleavage fluorescence | inhibition, % at 20 µM | actives 0.2% (n = 47,000)
USP7 inh: human USP7 deubiquitinase inhibition; purified USP7, Ub-rhodamine cleavage fluorescence; inhibition, % at 20 µM; actives 0.3% (n = 47,000); AID 1645854
Each line names hits and unclear results; the compound was inactive in the other large screens. Cut-off read from the data, not from the text of the source: active = inhibition above about 30%; inactive = the rest.

Cc1c(C2CCCN(C(=O)c3ccn(C)n3)C2)n2c(nc1=O)CCC2 (stereo unspecified)	USP8 block 36
CCn1c(CNC(=O)c2ccco2)nnc1SCC(=O)Nc1cc(C)cc(C)c1	none
O=C(c1cscn1)N1CCC2(CC1)CC1(CO2)Nc2ccccc2-n2cccc21 (stereo unspecified)	USP8 block 94.2
Cn1c(NC(=O)c2ccco2)c(-c2cccs2)c(=O)c2ccccc21	USP8 block 34
CCCCCCCCCCCC1=C(O)C(=O)C=C(O)C1=O	USP8 block 60.5, USP10 inh 79.9, USP7 inh 49.6
O=C(Cc1ccccc1)Nc1nc(-c2ccccc2)ns1	none
CCn1c(=O)c2nscc2n(CC(=O)Nc2cccc(C)c2)c1=O	none
O=C(c1cnc2ccccc2n1)N1CCC(S(=O)(=O)c2ccc(-c3ccco3)cc2)CC1	USP8 block 55.9
Cc1cccc(NC(=O)c2cc3ccccc3c(=O)s2)c1	USP8 block 33
CC(C)C(=O)N1CCN(c2nc3c(s2)CC(C(=O)NCc2cccnc2)CC3)CC1 (stereo unspecified)	none
O=C(c1ccccc1F)N1C[C@H](OCc2cccnc2)[C@H]2COC[C@H]21	none
O=C(COc1ccc(Cl)cc1)Nc1ccc(S(=O)(=O)Nc2ccccc2)cc1	none
Cc1ccc(S(=O)(=O)N2CCN(S(=O)(=O)N3CCCCCC3)CC2)cc1	USP8 block 31.0
CCS(=O)(=O)N1CCC2(CC1)CNC(=O)c1ccccc1O2	none
O=C(COc1cc([N+](=O)[O-])cc2cccnc12)NCCC1=CCCCC1	USP8 block 98
Fc1cccc(Cn2cc(-c3noc(-c4ccncc4)n3)nn2)c1	none
O=S(=O)(NCc1csc2ccc(Cl)cc12)c1cccc2cccnc12	USP8 block 38
Cc1cccc(NC(=O)CCc2nnc3c(=O)n(-c4cccc(F)c4)ccn23)c1	USP8 block 38
CC(=O)c1ccc(NC(=O)CSc2nc(-c3ccccc3)nc3c2COC(C)(C)C3)cc1	USP10 inh 34
O=C(Nc1ccc2c(c1)OCO2)c1cc(-c2ccncc2)nc2ccccc12	USP8 block 35
Cn1c(=O)c2cc(C(=O)NCC3CCCCC3)nn2c2ccccc21	none
Nc1ccc(NS(=O)(=O)c2ccc3c(c2)OCCCO3)cc1	USP8 block 32.9
Cc1ccc(NC(=O)Cc2nnc3ccc(-c4nc(C)no4)cn23)c(C)c1	none
CS(=O)(=O)NC1CCCN(C(=O)Nc2cccc3ccccc23)C1 (stereo unspecified)	USP8 block 93.1
CCOc1cccc(CNC(=O)C2c3ccccc3CC(=O)N2CC)c1 (stereo unspecified)	USP8 block 55
Cc1ccc(C(C(=O)NC2CCCCC2)N(C(=O)CCCC(=O)Nc2ccccn2)c2ccc3c(c2)OCCO3)cc1 (stereo unspecified)	none
O=C(c1cc(Cl)ccc1Cl)N1CCN(c2ccc3nnc(-c4ccco4)n3n2)CC1	USP8 block 49
CC1CCN(CCNC(=O)C2CCN(S(=O)(=O)c3cccc4cccnc34)CC2)CC1	none
Cc1c(-c2nc(-c3ccccc3Cl)no2)nnn1-c1cccc(F)c1	USP10 inh 38
O=C(Nc1cccc2ccccc12)C1CCCN(S(=O)(=O)Cc2ccccc2)C1 (stereo unspecified)	USP8 block 31.8
COc1cc2[nH]c3c(N4CCOCC4)ncnc3c2cc1OC	none
CC1(C)CC(=O)C2=C(C1)Nc1ccccc1N(C(=O)C(F)(F)F)C2c1cccs1 (stereo unspecified)	USP8 block 89
Cc1cc(S(=O)(=O)N2CCC(c3c(C)[nH]c4ccccc34)CC2)ccc1F	none
CC(C)N1CCC2(CC1)Nc1ccccc1C(=O)N2Cc1ccccc1	none
COc1cc2c(C#N)c(N3CCCC3)nc3c2c(n1)NC(C)(c1ccc(-c2ccccc2)cc1)N3 (stereo unspecified)	USP8 block 39, USP7 inh 35
Brc1ccc(-c2cn3c4ccccc4n(CCN4CCCCC4)c3n2)cc1	USP8 block 48
CC(=O)Nc1cccc(C(=O)Nc2ccc(N3CCCC3=O)cc2)c1	none
Cc1ccc(Cn2cc(S(=O)(=O)N3CCCCC3)ccc2=O)cc1	none
Cc1cc(Nc2ccc(C)c(F)c2)c2ccccc2n1	none
CC(=O)C1=C(O)[C@]2(O)C(=O)c3c(c(C)c4ccc(C)c(O)c4c3O)C[C@H]2[C@@H](N)C1=O	UCHL1 inh 65.6, USP7 inh 58.1
CCn1c(SCc2nc(N)c3ccccc3n2)nc2ccccc21	USP8 block 33
O=C(COC(=O)c1sc2ccccc2c1Cl)Nc1ccc(F)cc1	none
CCC(=O)N1c2ccccc2NC2=C(C(=O)CC(c3ccco3)C2)C1c1ccc(OC)c(OC)c1 (stereo unspecified)	none
O=C(Nc1ccc(F)cc1)Nc1ccc(NC(=O)c2ccccc2O)cc1	USP8 block 52.0
CN1CCC2(Cc3ccccc3CN(C(=O)Cc3cccc(Cl)c3)C2)C1 (stereo unspecified)	none
COC(=O)c1cc2c(ccn2-c2ccc(F)cc2)n1CC(=O)NC1CCCCC1	USP8 block 34
CCN1C(=O)c2cc(S(=O)(=O)NCc3ccccc3)ccc2Oc2cccnc21	none
Cn1c(NC(=O)c2ccc(Cl)cc2)c(-c2ccccn2)c(=O)c2ccccc21	USP8 block 43
COc1cccc(Cn2cnc3c(NS(=O)(=O)c4ccc(Cl)cc4)c(C)c(C)cc32)c1	USP8 block 49
COc1cccc(NC(=O)c2ccccc2NC(=O)Cc2ccccc2OC)c1	none
COc1ccc2[nH]c(C(=O)N[C@@H](C)C(=O)Nc3nc4ccccc4s3)cc2c1OC	none
Cc1nc2c(c(=O)c3ccccc3n2C)c(=O)n1Cc1ccco1	none
CC1=C(C)C(c2c(-c3ccc(C)cc3)[nH]c3ccccc23)N(C(C)(C)C)C1=O (stereo unspecified)	USP8 block 90, USP10 inh 41, USP7 inh 32
Cc1nc(SCC(=O)Nc2ccc(S(N)(=O)=O)cc2)c2cnn(-c3ccccc3)c2n1	USP10 inh 41
CC(C)(C)c1ccc(C(=O)OCC(=O)Nc2ccc3c(c2)OCO3)cc1	none
O=S(=O)(c1ccccc1Cl)N1CCN(c2ccc3nnc(-c4ccco4)n3n2)CC1	USP8 block 50, USP10 inh 39, UCHL1 inh 40, USP7 inh 34
Cc1ccccc1NC(=O)c1nc(-c2cn(Cc3ccc(F)cc3)nn2)no1	USP8 block 95, USP10 inh 35
O=c1[nH]c(C2CCCCC2)nc2ccc(N3CCCC3)cc12	none
FC(F)(F)c1ccc(Nc2nnnc3ccccc23)cc1	USP8 block 63.8, USP10 inh 46.6, USP7 inh 59.9
Cn1c2ccccc2c(=O)c2c(=O)n(Cc3ccco3)c(C3CCCCC3)nc21	USP8 block 30.5
